# Results: PubChem BioAssay (Tox21)
# Activity calls are given as the source filed them. A call without a number means that no potency is given here. Calls follow the shape of the full dose curve.
# Biological target: Acetylcholinesterase (Homo sapiens) (UniProt P22303)
# Test: Acetylcholinesterase (AChE) small molecule antagonists: enzyme-based qHTS assay (AID 1347397); also: nearly all actives have a fitted effect of over 55% in size
# Details: Potency: AChE enzyme activity inhibition; outcome: AChE enzyme activity inhibition; series mostly up to 115 µM
# How it was run: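 Human recombinant acetylcholinesterase; substrate acetylthiocholine; thiocholine quantified with DTNB (colorimetric). Compound preincubation 30 min RT; reaction 10 min RT.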
# Potency is read from the fitted curve at half-maximal effect.
# Chain of Acetylcholinesterase (Homo sapiens) (P22303 whole entry, looked up): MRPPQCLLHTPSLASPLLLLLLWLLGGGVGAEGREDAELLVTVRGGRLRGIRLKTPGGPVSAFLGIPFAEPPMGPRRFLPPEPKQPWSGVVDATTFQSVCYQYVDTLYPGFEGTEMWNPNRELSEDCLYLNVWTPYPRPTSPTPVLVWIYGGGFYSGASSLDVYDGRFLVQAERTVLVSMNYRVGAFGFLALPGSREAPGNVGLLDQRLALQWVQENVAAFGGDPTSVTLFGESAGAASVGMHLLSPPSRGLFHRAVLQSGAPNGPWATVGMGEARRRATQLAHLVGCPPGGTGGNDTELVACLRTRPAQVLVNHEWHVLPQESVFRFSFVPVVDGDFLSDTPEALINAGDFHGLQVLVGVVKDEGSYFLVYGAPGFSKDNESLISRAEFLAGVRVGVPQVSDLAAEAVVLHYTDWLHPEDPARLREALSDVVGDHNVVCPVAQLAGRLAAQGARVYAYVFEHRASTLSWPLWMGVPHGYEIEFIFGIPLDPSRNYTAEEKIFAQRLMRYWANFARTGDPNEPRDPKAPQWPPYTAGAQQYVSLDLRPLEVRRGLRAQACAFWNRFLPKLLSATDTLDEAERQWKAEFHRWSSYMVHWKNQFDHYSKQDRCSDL
Compound,"activity change, negative = inhibition",Potency,outcome
CN1CCN(c2cc3c(nn2)Oc2ccccc2N3C)CC1,-13.5% [at 23.6 µM] (inactive),–,–
CCCCCCC[N+](CC)(CC)CCCCc1ccc(Cl)cc1,–,inactive,–
CCN(CC)CCNC(=O)c1cc(Cl)c(N)cc1OC,–,inactive,–
CC1=C(/C=C/C(C)=C\C=C\C(C)=C\C(=O)O)C(C)(C)CCC1,–,inactive,–
Cc1nc(Nc2ncc(C(=O)Nc3c(C)cccc3Cl)s2)cc(N2CCN(CCO)CC2)n1,–,inactive,–
N#C/C(=C1/SC[C@@H](c2ccc(Cl)cc2Cl)S1)n1ccnc1,–,inactive,–
Cc1ccc(C(=O)C(C)CN2CCCCC2)cc1 (stereo not given),–,inactive,–
O=C(OCC(O)CO)c1ccccc1Nc1ccnc2cc(Cl)ccc12 (stereo not given),–,inactive,–
Cc1nc2n(c(=O)c1CCN1CCC(c3noc4cc(F)ccc34)CC1)CCCC2,–,inactive,–
CCCCCCCCCCCCCCCC[N+](C)(C)CCN(Cc1ccc(OC)cc1)c1ncccn1,–,34.7 µM (active),–
C[n+]1ccn(Cc2ccccc2)c1,–,inactive,–
Clc1ccc2c(c1)CCc1cccnc1C2=C1CCNCC1,–,inactive,–
C[C@@H]1CCC[C@H](C)N1CCCC(O)(c1ccccc1)c1ccccn1 (stereo not given in full),–,inactive,–
Oc1cc2c(cc1O)[C@H]1c3ccc(O)c(O)c3OC[C@@]1(O)C2,–,inactive,–
CN(C)CCC[C@@]1(c2ccc(F)cc2)OCc2cc(C#N)ccc21,–,inactive,–
NS(=O)(=O)c1cc2c(cc1Cl)NC(CC1CCCC1)NS2(=O)=O (stereo not given),–,inactive,–
CN(C(=O)CCCOc1ccc2[nH]c(=O)ccc2c1)C1CCCCC1,–,inactive,–
Cc1c(C)n(CCN(C)C)c2ccc(C(=O)OCCN(C)C)cc12,–,inactive,–
O=C1NC2CCCCN2C12CCN(CCCN1c3ccccc3CCc3ccc(Cl)cc31)CC2 (stereo not given),–,inactive,–
CC1=C(/C=C/C(C)=C/C=C/C(C)=C/C=O)C(C)(C)CCC1,–,inactive,–

Compound,"activity change, negative = inhibition",Potency,outcome
CO/N=C1\CN(c2nc3c(cc2F)c(=O)c(C(=O)O)cn3C2CC2)CC1CN (stereo not given),–,–,inactive
COc1ccc2cc1Oc1ccc(cc1)C[C@H]1c3c(cc4c(c3Oc3cc5c(cc3OC)CCN(C)[C@@H]5C2)OCO4)CCN1C,–,inactive,–
CN1CCCCC1CCN1c2ccccc2Sc2ccc(S(C)=O)cc21 (stereo not given),–,inactive,–
COc1ccnc2c1CCCCC2S(=O)c1nc2ccccc2[nH]1 (stereo not given),–,inactive,–
O=[N+]([O-])c1cccc(S(=O)(=O)NCCNS(=O)(=O)c2cccc([N+](=O)[O-])c2)c1,–,inactive,–
CN1C(=O)N(c2ccccc2Br)Cc2cnc(Nc3ccc4c(c3)OCC(CO)O4)nc21 (stereo not given),–,inactive,–
c1ccc2c(c1)CCCC2C1=NCCN1 (stereo not given),–,inactive,–
CCN(CC)CCNC(=O)c1ccc(NC(C)=O)cc1,–,inactive,–
CN1CCC(=C2c3ccccc3CCc3sccc32)CC1,–,inactive,–
O=C(CCCN1CCN(c2ccccn2)CC1)c1ccc(F)cc1,–,inactive,–
O=C(O)c1cccc(N(Cc2cccnc2)c2ccc(OC(F)F)c(OC(F)F)c2)c1,–,inactive,–
Cc1cc(=O)oc2cc(N(C)C)ccc12,–,inactive,–
COc1cc(-c2ccc(N=C=O)c(OC)c2)ccc1N=C=O,–,inactive,–
CN1C[C@H]2c3ccccc3Oc3ccc(Cl)cc3[C@@H]2C1,–,inactive,–
CCCOC(=O)c1ccc(O)cc1,–,inactive,–
CCCCCCCCCCCC[N+](C)(C)CCCCCCCCCCCC,–,28.3 µM (active),–
CN1CCN2c3ccccc3Cc3ccccc3C2C1 (stereo not given),–,inactive,–
[O-][n+]1cccc(/C(Cl)=N/OC[C@@H](O)CN2CCCCC2)c1,–,inactive,–
CCC1=C[C@@H]2CN(C1)Cc1c([nH]c3ccccc13)[C@@](C(=O)OC)(c1cc3c(cc1OC)N(C)[C@H]1[C@@](O)(C(=O)OC)[C@H](OC(C)=O)[C@]4(CC)C=CCN5CC[C@]31[C@@H]54)C2,–,inactive,–
COc1ccc(-n2nc(C(F)F)cc2-c2ccc(S(C)=O)cc2)cc1 (stereo not given),–,inactive,–
